Measurements from PubChem BioAssay (NCATS).
Results filed as inconclusive are left out. A call without a number means that no potency is given here. Calls of active or inactive are those of the source. Calls follow the shape of the dose curve; as a rule, active = well fitted inhibition curve with a large enough effect; inconclusive = small, poorly fitted or top-dose-only effect; inactive = flat fitted curve, though single readings scatter.

Molecular target: Calcium and integrin-binding protein 1 (Homo sapiens) (UniProt Q99828)
Sequence (Q99828 whole entry, looked up): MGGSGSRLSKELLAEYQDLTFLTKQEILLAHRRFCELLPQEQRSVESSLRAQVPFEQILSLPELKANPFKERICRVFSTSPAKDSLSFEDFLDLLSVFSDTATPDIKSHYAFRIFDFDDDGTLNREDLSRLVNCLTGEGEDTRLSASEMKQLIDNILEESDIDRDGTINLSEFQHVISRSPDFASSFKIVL
Assay: Primary qHTS for Identification of Calcium Integrin Binding Protein 1 (CIB1) Competitor (AID 1508620);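 also: GST tagged CIB1 binding a fluorescein labelled alphaIIb integrin peptide tracer; top concentration of the series differs between compounds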
Details: CIB1-GST / FITC-alphaIIb peptide fluorescence polarization; series mostly up to 114 µM
In short: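 Fluorescence polarization competition: CIB1-GST (1 uM final) preincubated with compound 15 min at room temperature, then FITC-labeled alphaIIb peptide (100 nM final) added for another 15 min. Polarization read at Ex 480/Em 540.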

SMILES | Potency
O=C(O)c1ccc(CSc2nnc(-c3ccc([S+](=O)([O-])N4CCCC4)cc3)n2-c2ccccc2)cc1 | inactive
COc1ccc(C2Nc3ccccc3C(=O)N2Cc2ccccc2)cc1COc1c(C)cc(NC(C)=O)cc1C (stereo unspecified) | inactive
COc1cc(F)c(S(=O)(=O)N2CCN(S(=O)(=O)c3ccc(N)cc3)CC2)c(F)c1 | inactive
O=C(NC(c1ccco1)c1cc(Cl)c2cccnc2c1O)c1ccccc1 (stereo unspecified) | inactive
COc1cccc(CNc2ccc(S(=O)(=O)Nc3ncc(C)s3)cc2)c1O | inactive
O=C1CCc2cc(S(=O)(=O)Nc3cccc(C(F)(F)F)c3)ccc2N1 | inactive
COc1cccc(C2=Nn3c(nnc3-c3cc(OC)cc(OC)c3)SC2)c1 | inactive
O=C1CCCC2=C1C(c1cccc(Cl)c1)N=C(Nc1nc3ccccc3o1)N2 (stereo unspecified) | inactive
O=C1CCCC2=C1C(c1ccccc1Cl)N=C(c1ccccn1)N2 (stereo unspecified) | inactive
CCCCC(OC(=O)CNC(=O)c1ccccc1)C(=O)Nc1cc(C(F)(F)F)ccc1Cl (stereo unspecified) | inactive
COc1cc(NS(=O)(=O)c2ccc(C)cc2)cc(C(=O)Nc2nc(-c3ccccc3)cs2)c1 | inactive
CC(C)(C)OC(=O)N1CCN(c2ccc(NCc3nnc(-c4ccc(C#N)cc4)o3)cc2)CC1 | inactive
CSc1ccc(CNc2ncnc3ccc(-c4c(C)noc4C)cc23)cc1 | inactive
N#Cc1nc(Nc2ccc(F)cc2)nc(NC2CCCC2)n1 | inactive
C#CCOc1ccc(C(C)=O)cc1-c1nnc2n1N=C(c1ccc(OC)c(OC)c1)CS2 | inactive
CC(C)(C)OC(=O)Cc1nnc(-c2cc3ccccc3[nH]2)s1 | inactive
